Screening data deposited in PubChem by National Center for Advancing Translational Sciences (NCATS).
An excerpt weighted towards active compounds, which were near 17% of everything screened.
TDP1 cell CPT: qHTS for Inhibitors of human tyrosyl-DNA phosphodiesterase 1 (TDP1): qHTS in cells in presence of CPT; actives 12% (n = 420,000); chicken DT40 Tdp1-/-;hTDP1 cells + 20 nM CPT, ATP luminescence, 48 h; AID 686979, 2013; Potency, µM (top dose mostly 46.2 µM), without a hit: at the top dose activity change, negative = growth inhibition, actives largely listed as inhibitors; further: on the % scale 0 is the no-effect control and ±100 the full control effect; nearly all actives have a fitted effect of over 55% in size
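Chicken DT40 Tdp1-/- cells complemented with human TDP1, 400 cells/well, exposed to compounds plus 20 nM camptothecin for at least 48 h at 37 C; viability read as ATP content by CellTiter-Glo luminescence.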
ATXN2 expr inh: Primary qHTS for Inhibitors of ATXN expression; AID 1745845, 2022; HEK-293 ATXN2-luciferase reporter, luminescence, 24 h; Potency, µM (doses to about 57 µM), inactives show top-dose activity change, negative = inhibition, actives largely listed as inhibitors; actives 0.72% (n = 360,000); further: on the % scale 0 is the no-effect control and ±100 the full control effect; nearly all actives have a fitted effect of over 55% in size
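ATXN2-luciferase reporter cells (luciferase flanked by upstream and downstream ATXN2 gene portions) were treated 24 h at 37 °C with compounds at up to 57 uM. SteadyGlo luminescence gave expression; GF-AFC fluorescence gave viability.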
HepG2 viability: qHTS for Inhibitors of TGF-b: Cytotox Counterscreen | HepG2 CAGA-GFP viability, ATP luminescence, 18 h | Potency, µM (top dose mostly 46.1 µM), inactives show top-dose activity change, negative = cytotoxicity, actives largely listed as cytotoxic | actives 0.76% (n = 410,000) | AID 588856, 2011
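HepG2 CAGA-GFP cells (1000/well, DMEM with 1% FBS) received compound, then TGF-beta at 500 pg/mL final, and were incubated 18 hours at 37 degrees C. Viability was read by CellTiter-Glo luminescence. Media-only wells were set as complete cell-killing and DMSO as no toxicity.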
DT40 TDP1 no CPT: qHTS for Inhibitors of human tyrosyl-DNA phosphodiesterase 1 (TDP1): qHTS in cells in absence of CPT; DT40 Tdp1-/- hTDP1 cells, no CPT, ATP luminescence, 48 h; Potency, µM (series often up to 46.2 µM), inactives show at the top dose activity change, negative = growth inhibition, hits mostly inhibitors; actives 15% (n = 420,000); AID 686978, 2013; further: on the % scale 0 is the no-effect control and ±100 the full control effect; nearly all actives have a fitted effect of over 55% in size
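Growth kinetics read by CellTiter-Glo luminescence after ≥48 hr at 37 °C. Cells: DT40 Tdp1-/- stably carrying human TDP1, 400 per well, compound exposure in the absence of CPT (DMSO vehicle).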
TGFb inhibitor: qHTS for Inhibitors of TGF-b; AID 588855, 2011; HepG2 CAGA-GFP TGF-b/SMAD3 reporter, GFP fluorescence, 18 h; TGF-beta stimulated, 500 pg/mL final; Potency, µM (doses to about 46.1 µM), for the others: at the highest dose activity, negative = inhibition, usual class: inhibitors; actives 1.2% (n = 410,000); further: on the % scale 0 is the no-effect control and ±100 the full control effect; nearly all actives have a fitted effect of over 65% in size
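TGF-beta reporter screen: HEPG2 CAGA-GFP, 1% FBS, 500 pg/mL TGF-beta final, 18 h; per-cell GFP summed per well; curves fitted and categorized by class.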
S2 tox: Viability Counterscreen for Primary qHTS for Inhibitors of ATXN expression | S2 cells (HEK-293 line with an ATXN2-luciferase reporter) viability, CellTiter-Fluor protease fluorescence, 24 h | Potency, µM (highest dose often 56.7 µM), actives largely listed as cytotoxic | actives 0.49% (n = 400,000) | AID 651635, 2014; further: nearly all actives have a fitted effect of over 40% in size
Numbers without * were called inactive. The call rests on the fitted dose curve; in most records, active means well fitted curve in the direction sought with a large enough effect; inconclusive means small, poorly fitted or top-dose-only effect, or another doubt; inactive means no such curve, though single readings can be large; an effect the other way counts as inactive or inconclusive. Potency means the concentration at half of the fitted maximal effect.

Results for O=C(NCc1cccnc1)C(=O)NCC1OCCCN1S(=O)(=O)c1cc(F)ccc1F (stereo unspecified) ?
TDP1 cell CPT: -4%; HepG2 viability: -13%; DT40 TDP1 no CPT: 2%; TGFb inhibitor: 9%; S2 tox: inactive

How did Cn1c(=O)c(=O)n(C)c2cc(N3CCCC3)c(NC(=O)c3ccc(C(C)(C)C)cc3)cc21 do in these assays?
TDP1 cell CPT: inconclusive; ATXN2 expr inh: -1%; HepG2 viability: -15%; DT40 TDP1 no CPT: inconclusive; TGFb inhibitor: -14%; S2 tox: inactive

Results for COC(=O)CN1C(=O)CSc2ccc(S(=O)(=O)Nc3ccc(C)c(Cl)c3)cc21 ?
TDP1 cell CPT: inconclusive; HepG2 viability: -33%; DT40 TDP1 no CPT: inconclusive; TGFb inhibitor: inconclusive

Results for CCCC(C)C(=O)Nc1nc(C)c(-c2csc(Nc3cc(OC)ccc3OC)n2)s1 (stereo unspecified) ?
TDP1 cell CPT: 4.6µM*; ATXN2 expr inh: -27%; HepG2 viability: -5%; DT40 TDP1 no CPT: 6.5µM*; TGFb inhibitor: 4%; S2 tox: inactive

Results for COc1ccc2sc(/C=C/c3ccccc3O)[n+](C)c2c1 ?
TDP1 cell CPT: 23µM*; ATXN2 expr inh: -4%; HepG2 viability: -19%; DT40 TDP1 no CPT: 15µM*; TGFb inhibitor: 0%; S2 tox: inconclusive

How did O=C(COc1ccc([N+](=O)[O-])cc1)Nc1cccc2cccnc12 do in these assays?
ATXN2 expr inh: -10%; HepG2 viability: -11%; TGFb inhibitor: -3%; S2 tox: inactive

Results for CSc1ncccc1C(=O)OCC(=O)c1ccc[nH]1 ?
TDP1 cell CPT: -13%; HepG2 viability: -11%; DT40 TDP1 no CPT: -21%; TGFb inhibitor: 3%; S2 tox: inactive

Results for CCN1CCCC1CNC(=O)c1cnn(-c2nccc(-c3ccccc3OC)n2)c1-c1ccco1 (stereo unspecified) ?
TDP1 cell CPT: inconclusive; DT40 TDP1 no CPT: 7.3µM*; S2 tox: inactive

Results for Cc1ccc(NC(=O)CN2C(=O)CC(c3ccc(C)c(C)c3)=Nc3ccccc32)cc1 ?
TDP1 cell CPT: 21µM*; ATXN2 expr inh: 0%; HepG2 viability: -12%; DT40 TDP1 no CPT: 18µM*; TGFb inhibitor: -17%; S2 tox: inactive

How did CCOc1ccc(S(=O)(=O)N2CCC(C(=O)NCc3ccccc3CN3CCCC3)CC2)cc1 do in these assays?
TDP1 cell CPT: -17%; ATXN2 expr inh: -17%; HepG2 viability: -18%; DT40 TDP1 no CPT: -12%; TGFb inhibitor: -1%; S2 tox: inactive

How did CCN(Cc1ccccc1)C(=O)CN1C(=O)COc2ccc(S(=O)(=O)N3CCCCCC3)cc21 do in these assays?
TDP1 cell CPT: 21µM*; ATXN2 expr inh: -7%; HepG2 viability: -6%; DT40 TDP1 no CPT: 23µM*; TGFb inhibitor: inconclusive; S2 tox: inactive

How did O=C(NCc1cccnc1)c1cc(C2CCCCN2C(=O)CCCc2ccccc2)on1 (stereo unspecified) do in these assays?
TDP1 cell CPT: 29µM*; ATXN2 expr inh: -11%; HepG2 viability: -16%; DT40 TDP1 no CPT: inconclusive; TGFb inhibitor: -15%; S2 tox: inactive

What do the screens show for `Cc1ccc(C(=O)NCC(C)NC(=O)c2ccc(C)c([N+](=O)[O-])c2)cc1[N+](=O)[O-]` (stereo unspecified)?
TDP1 cell CPT: inconclusive; ATXN2 expr inh: -3%; HepG2 viability: 30%; DT40 TDP1 no CPT: 15µM*; TGFb inhibitor: -30%; S2 tox: inactive

How did CCOc1ccccc1NC(=O)c1cccc2c1C(=O)N(C1CCCCC1)C2 do in these assays?
TDP1 cell CPT: inconclusive; ATXN2 expr inh: 14%; HepG2 viability: -12%; DT40 TDP1 no CPT: 13µM*; TGFb inhibitor: -3%; S2 tox: inactive

Results for Cc1nc(NC(=O)c2ccccc2)sc1-c1csc(NCc2ccco2)n1 ?
TDP1 cell CPT: 23µM*; ATXN2 expr inh: inconclusive; HepG2 viability: -36%; DT40 TDP1 no CPT: 23µM*; TGFb inhibitor: inconclusive; S2 tox: inactive

What do the screens show for `O=C(c1ccc(-c2ccccc2)cc1)C1CCCN(Cc2ccncc2)C1` (stereo unspecified)?
TDP1 cell CPT: 16µM*; ATXN2 expr inh: -39%; HepG2 viability: -27%; DT40 TDP1 no CPT: inconclusive; TGFb inhibitor: -24%; S2 tox: inactive

What do the screens show for `CN(Cc1ccccc1)S(=O)(=O)c1ccc2[nH]c3c(c2c1)CCCCC3`?
TDP1 cell CPT: inconclusive; ATXN2 expr inh: -36%; HepG2 viability: -20%; DT40 TDP1 no CPT: 16µM*; TGFb inhibitor: inconclusive; S2 tox: inactive

What do the screens show for `Cc1ccc(NC(=O)c2cccc3c2C(=O)N(C2CCCCC2)C3)c(C)c1`?
TDP1 cell CPT: -9%; ATXN2 expr inh: 3%; HepG2 viability: 17%; DT40 TDP1 no CPT: inconclusive; TGFb inhibitor: 2%; S2 tox: inactive

What do the screens show for `CC(=O)c1ccc(-n2c(CCC(=O)O)ccc2-c2ccc(Br)cc2)cc1`?
TDP1 cell CPT: -7%; ATXN2 expr inh: -26%; HepG2 viability: -11%; DT40 TDP1 no CPT: -14%; TGFb inhibitor: -5%; S2 tox: inactive

Results for CCOc1ccc(C(=O)Nc2ccc(S(=O)(=O)N3C[C@@H]4C[C@@H](C3)c3cccc(=O)n3C4)cc2)cc1 ?
TDP1 cell CPT: 21µM*; ATXN2 expr inh: -21%; HepG2 viability: -9%; DT40 TDP1 no CPT: 12µM*; TGFb inhibitor: -12%; S2 tox: inactive

Results for Cc1ccc(-c2c(C(=O)NCc3ccccc3)oc(=O)c3ccccc23)cc1 ?
TDP1 cell CPT: inconclusive; ATXN2 expr inh: 12%; HepG2 viability: 4%; DT40 TDP1 no CPT: inconclusive; TGFb inhibitor: -2%; S2 tox: inactive

Results for COc1ccccc1N1CCN(C(=O)c2coc(=O)c(Br)c2)CC1 ?
TDP1 cell CPT: 3.3µM*; ATXN2 expr inh: 3%; HepG2 viability: -11%; DT40 TDP1 no CPT: 7.3µM*; TGFb inhibitor: -8%; S2 tox: inactive

How did CCN(CC)CCC(c1ccc(N(C)C)cc1)c1c(OC)cc(OC)c2c(C)cc(=O)oc12 (stereo unspecified) do in these assays?
HepG2 viability: -25%; TGFb inhibitor: -23%

Results for CCOC(=O)c1c(N)sc2c(OCC)c(Br)ccc12 ?
TDP1 cell CPT: inconclusive; ATXN2 expr inh: -16%; HepG2 viability: -26%; DT40 TDP1 no CPT: inconclusive; TGFb inhibitor: inconclusive; S2 tox: inconclusive
